# Measured values: the supplement of paper PMC3334620
# Over roughly 33,000 sequences, “E-score (-0.5 to 0.5)” has its median near -8e-05; the highest 2% begin near 0.23. What follows is part of a selection rich in the highest values, with near analogues and random picks from the rest.
# Target: T1, Nrg2 (UniProt P38082)
# T1 sequence: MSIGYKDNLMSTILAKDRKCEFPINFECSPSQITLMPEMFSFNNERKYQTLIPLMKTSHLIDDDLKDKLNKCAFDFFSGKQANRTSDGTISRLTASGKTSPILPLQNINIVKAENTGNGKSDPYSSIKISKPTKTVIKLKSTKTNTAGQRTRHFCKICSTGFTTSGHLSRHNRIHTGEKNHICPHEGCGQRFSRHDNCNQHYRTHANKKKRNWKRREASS
# Assay: PBM E-score (8-mer binding enrichment) (E-score (-0.5 to 0.5)); higher = stronger / more preferred TF binding
# Conditions: protein concentration: 100 nM; construct: GST-full length
# Description: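 Universal 'all 10-mer' protein binding microarrays (Agilent AMADID 015681) probed with GST-tagged S. cerevisiae TFs (full-length or DBD) made by in vitro transcription/translation (PURExpress), about 100-200 nM. Bound TF was detected with fluorescent anti-GST. Each ungapped 8-mer (which stands for itself and its reverse complement) is scored by the PBM enrichment score (E-score), a modified Wilcoxon-Mann-Whitney statistic from -0.5 to +0.5, computed with the Universal PBM Analysis Suite. Scale: above 0.35 generally sequence-specific binding.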
row,Sequence,PBM E-score
1,GTAACCCA,0.229
2,AGCGGATA,-0.042
3,CAAGGGAG,-0.0764
4,ATAAAAAT,0.122
5,ATTTCCCC,0.153
6,CAACAGGC,-0.129
7,GAGAAAGC,0.0912
8,CTCGGAGA,0.0113
9,AGTAAGGC,-0.036
10,AGGGGTAG,-0.0372
11,GGTCAGGA,0.244
12,AGGGTCCG,0.374
13,ACCCGCGA,0.174
14,GCACTAGA,-0.0716
15,ACGAACCC,-0.00702
16,TAAATGCA,0.275
17,AGGACCCG,0.0935
18,ATGATCTC,0.087
19,TAGCAACA,0.135
20,AAATAGAT,0.27
21,CTGAACGA,-0.166
22,AGGGGTCA,0.128

row,Sequence,PBM E-score
1,AGTCAAGG,-0.174
2,ATGGCGCC,0.0356
3,GGTGGGAA,-0.0571
4,TCGCACGA,-0.00406
5,AATCGCGC,0.23
6,CTAAGGAA,0.0506
7,AAACCCTG,0.318
8,GAGGCCGA,-0.0441
9,CGGGAATA,0.0776
10,CTCATAGA,-0.061
11,GAACACTA,0.0307
12,AGGGCCCC,0.0359
13,AACCTCTA,-0.1
14,AAGGAAAG,-0.137
15,CAGGTCTA,-0.0487
16,AAAGAACG,0.0453
17,CATGTTGC,-0.0978
18,ATGCGCGA,0.00379
19,ATCGTGCC,-0.145
20,CTATCCGA,-0.04
21,AAGACCGA,-0.018
22,GCGGATAC,0.0466

row,Sequence,PBM E-score
1,AATGCGCG,0.177
2,AATGAACC,0.00986
3,AAGAGAAT,0.231
4,AACAATCC,0.241
5,ACAACGGA,0.242
6,CCTAAGGC,-0.191
7,GGACAAGA,0.159
8,GTAAGATA,0.0912
9,ATCGCGAT,0.271
10,CCTTTAGA,-0.136
11,ATCGCATG,0.188
12,GGTTCAAA,0.0475
13,GAGACGAA,-0.0342
14,CGGATAAC,0.05
15,CACAGCCA,-0.0609
16,GCGCTACC,-0.139
17,GTTCGAAC,0.233
18,AGATACTC,0.1
19,ACGAACGC,0.267
20,ATAAATAC,0.283
21,CTTGATTC,0.0772
22,CAGACGAA,0.252

row,Sequence,PBM E-score
1,ATGGGTGC,-0.0107
2,ACAGAGAC,0.00483
3,CCAAGATA,0.00687
4,AACCTGGC,-0.18
5,GCAACGAA,0.187
6,ACGGTCGC,-0.131
7,AATTATAC,0.122
8,ATATTTCC,0.206
9,CACCTCTC,-0.0403
10,TAACTCGA,0.294
11,AAGGGTGT,0.0853
12,CCGCCCGG,-0.003
13,ATTATTAA,0.238
14,ATAACCCA,-0.0462
15,CCAACCTA,-0.118
16,TAAGTGAA,0.0844
17,GTATGGTA,0.158
18,TCAGACGA,0.119
19,GGACCCCC,-0.144
20,GATAAATA,0.262
21,CGTCCTTA,-0.0686
